Experimental data reported in PubChem BioAssay (EPA / NIEHS).
Records with an inconclusive call do not appear. The source made the active and inactive calls. How the source made its calls, unless noted: active means hit-call score of the fitted dose curve at least 0.9, where 1 is the maximum; inactive means score below 0.9.

What was measured:
[1] = read-out: Pyruvate Dehydrogenase Kinase 4 (PDK4), PDK4 (gene 5166); assay: LTEA_HepaRG_PDK4: Life Technologies and Expression Analysis (LTEA) Assay for Pyruvate Dehydrogenase Kinase 4 (PDK4) using HepaRG (AID 2283525); conditions: mRNA level, 48 h; actives raise or lower the signal
Method in brief: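 In this multiplexed human HepaRG expression assay, cells are treated 48 h with test chemicals across an eight-point range starting at 100 uM. PDK4 mRNA changes, normalized to ACTB/GAPDH/POLR2A, are fitted in both directions relative to vehicle.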

[2] = read-out: NAD(P)H dehydrogenase [quinone] 1 (NQO1), NQO1 (gene 1728); assay: LTEA_HepaRG_NQO1: Life Technologies and Expression Analysis (LTEA) Assay for NAD(P)H dehydrogenase [quinone] 1 (NQO1) using HepaRG (AID 2283526); conditions: mRNA level, 48 h; actives raise or lower the signal
Method in brief: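 Differentiated human HepaRG cells in serum-free induction medium, dosed in duplicate for 48 h at 8 half-log concentrations up to 100 uM in 0.5% DMSO. NQO1 mRNA by qRT-PCR normalized to ACTB, GAPDH, POLR2A; bidirectional fit versus DMSO baseline.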

[3] = read-out: Nuclear factor erythroid 2-related factor 2 (Homo sapiens) (UniProt Q16236); assay: LTEA_HepaRG_NFE2L2: Life Technologies and Expression Analysis (LTEA) Assay for Nuclear factor erythroid 2-related factor 2 (NFE2L2) Transcription Factor using HepaRG (AID 2283527); conditions: mRNA level, 48 h; actives raise or lower the signal
Method in brief: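 Transcript level of NFE2L2 is the read-out, measured by microfluidic TaqMan qRT-PCR and normalized to three housekeeping genes. Human HepaRG cultures received test chemical for 48 h at up to 100 uM in half-log steps. Gain or loss of signal is fitted relative to 0.5% DMSO.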

[4] = read-out: Signal transducer and activator of transcription 3 (Homo sapiens) (UniProt P40763); assay: LTEA_HepaRG_STAT3: Life Technologies and Expression Analysis (LTEA) Assay for Signal transducer and activator of transcription (STAT3) using HepaRG (AID 2283529); conditions: mRNA level, 48 h; actives raise or lower the signal
Method in brief: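 Read-out is STAT3 mRNA level by qRT-PCR, normalized to three housekeeping genes, in human HepaRG liver cells treated for 48 h. Concentrations ran from 100 uM downward in half-log steps; curves were fitted for gain or loss relative to 0.5% DMSO.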

[5] = read-out: solute carrier (SLCO1B1), SLCO1B1 (gene 10599); assay: LTEA_HepaRG_SLCO1B1: Life Technologies and Expression Analysis (LTEA) Assay for solute carrier (SLCO1B1) using HepaRG (AID 2283530); conditions: mRNA level, 48 h; actives raise or lower the signal
Method in brief: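 Differentiated human HepaRG cells, plated 48 h, switched to serum-free induction medium and exposed in duplicate for 48 h to 8 half-log concentrations (top 100 uM) in 0.5% DMSO. SLCO1B1 mRNA by TaqMan qRT-PCR, normalized to ACTB/GAPDH/POLR2A.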

[6] = read-out: sulfotransferase 2A1 (SULT2A1), SULT2A1 (gene 6822); assay: LTEA_HepaRG_SULT2A1: Life Technologies and Expression Analysis (LTEA) Assay for sulfotransferase 2A1 (SULT2A1) using HepaRG (AID 2283531); conditions: mRNA level, 48 h; actives raise or lower the signal
Method in brief: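 Differentiated human HepaRG cells in serum-free induction medium were exposed for 48 h to eight half-log concentrations (top 100 uM, 0.5% DMSO). SULT2A1 mRNA was measured by qRT-PCR, normalized to ACTB, GAPDH and POLR2A, and fitted bidirectionally against DMSO.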

[7] = read-out: Transforming Growth Factor (TGFA), TGFA (gene 7039); assay: LTEA_HepaRG_TGFA: Life Technologies and Expression Analysis (LTEA) Assay for Transforming Growth Factor (TGFA) using HepaRG (AID 2283532); conditions: mRNA level, 48 h; actives raise or lower the signal
Method in brief: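 HepaRG (human liver line), 48 h exposure, 8 conc. half-log down from 100 uM, 0.5% DMSO vehicle, duplicates; serum-free induction medium. TGFA mRNA by TaqMan qRT-PCR, ACTB/GAPDH/POLR2A normalization; gain/loss fit vs DMSO.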

[8] = read-out: Transforming Growth Factor (TGFB1), TGFB1 (gene 7040); assay: LTEA_HepaRG_TGFB1: Life Technologies and Expression Analysis (LTEA) Assay for Transforming Growth Factor (TGFB1) Transporter using HepaRG (AID 2283533); conditions: mRNA level, 48 h; actives raise or lower the signal
Method in brief: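 Differentiated human HepaRG cells in serum-free induction medium were exposed in duplicate for 48 h to eight concentrations (top 100 uM, half-log steps, 0.5% DMSO). TGFB1 mRNA was quantified by qRT-PCR, normalized to ACTB, GAPDH, POLR2A, and fitted bidirectionally against DMSO.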

TIMP1, TIMP1 (gene 7076) = assay: LTEA_HepaRG_TIMP1: Life Technologies and Expression Analysis (LTEA) Assay for TIMP1 using HepaRG (AID 2283534); conditions: mRNA level, 48 h; actives raise or lower the signal
Method in brief: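 Differentiated human HepaRG cells in serum-free induction medium were exposed 48 h to chemicals (8 half-log concentrations, top 100 uM, 0.5% DMSO). TIMP1 mRNA was quantified by TaqMan qRT-PCR, normalized to ACTB/GAPDH/POLR2A; bidirectional fit versus DMSO.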

[9] = read-out: Thyroid Hormone Responsive (THRSP), THRSP (gene 7069); assay: LTEA_HepaRG_THRSP: Life Technologies and Expression Analysis (LTEA) Assay for Thyroid Hormone Responsive (THRSP) using HepaRG (AID 2283536); conditions: mRNA level, 48 h; actives raise or lower the signal
Method in brief: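 mRNA induction or loss relative to 0.5% DMSO vehicle was fitted bidirectionally across an eight-point curve whose highest exposure was 100 uM. Human HepaRG liver cells received chemicals in duplicate over 48 h before RNA extraction.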

[10] = read-out: Cellular tumor antigen p53 (Homo sapiens) (UniProt P04637); assay: LTEA_HepaRG_TP53: Life Technologies and Expression Analysis (LTEA) Assay for Tumor Protein P53 (TP53) using HepaRG (AID 2283537); conditions: mRNA level, 48 h; actives raise or lower the signal
Method in brief: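 Differentiated HepaRG cells in serum-free induction medium exposed 48 h in duplicate to 8 half-log concentrations, top 100 uM, 0.5% DMSO. TP53 mRNA by TaqMan qRT-PCR (Fluidigm), normalized to ACTB, GAPDH, POLR2A; fitted bidirectionally versus DMSO.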

[11] = read-out: UDP glucuronosyltransferase (UGT1A1), UGT1A1 (gene 54658); assay: LTEA_HepaRG_UGT1A1: Life Technologies and Expression Analysis (LTEA) Assay for UDP glucuronosyltransferase (UGT1A1) using HepaRG (AID 2283538); conditions: mRNA level, 48 h; actives raise or lower the signal
Method in brief: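 HepaRG cells, 0.5% DMSO vehicle, 48 h exposure in serum-free induction medium to 8-point half-log series topping at 100 uM, in duplicate. UGT1A1 mRNA by Fluidigm qRT-PCR, normalized to ACTB/GAPDH/POLR2A; bidirectional fit versus DMSO.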

[12] = read-out: UDP glucuronosyltransferase (UGT1A6), UGT1A6 (gene 54578); assay: LTEA_HepaRG_UGT1A6: Life Technologies and Expression Analysis (LTEA) Assay for UDP glucuronosyltransferase (UGT1A6) using HepaRG (AID 2283539); conditions: mRNA level, 48 h; actives raise or lower the signal
Method in brief: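 Human HepaRG cells were dosed for 48 h in serum-free induction medium with 0.5% DMSO vehicle, eight-point half-log series from 100 uM, in duplicate. UGT1A6 mRNA was measured by qRT-PCR, normalized to ACTB, GAPDH, POLR2A, and fitted bidirectionally against DMSO.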

[13] = read-out: X-box binding protein 1 (XBP1), XBP1 (gene 7494); assay: LTEA_HepaRG_XBP1: Life Technologies and Expression Analysis (LTEA) Assay for X-box binding protein 1 (XBP1) using HepaRG (AID 2283540); conditions: mRNA level, 48 h; actives raise or lower the signal
Method in brief: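 Differentiated human HepaRG cells in serum-free induction medium were exposed in duplicate for 48 h to eight half-log concentrations up to 100 uM in 0.5% DMSO. XBP1 mRNA was quantified by qRT-PCR, normalised to ACTB, GAPDH and POLR2A, with bidirectional fitting against DMSO.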

[14] = LTEA_HepaRG_LDH_cytotoxicity: Cytotoxicity Assessment in the Life Technologies and Expression Analysis (LTEA) Assay (AID 2283563; active means hit-call score of the fitted dose curve at least 0.9, where 1 is the maximum;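 on AC50: LDH activity released into spent culture medium as a marker of cell death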)
Method in brief: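 Differentiated human HepaRG cells, plated 48 h beforehand, were switched to serum-free induction medium and exposed for 48 h to eight half-log concentrations (top 100 uM) in 0.5% DMSO. LDH was measured in spent medium; activity was fitted relative to DMSO vehicle.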

[15] = ATG_XTT_Cytotoxicity: Cytotoxicity Assessment in the Attagene TRANS-FACTORIAL HepG2 Assay (AID 2283584; active means hit-call score of the fitted dose curve at least 0.9, where 1 is the maximum)
Method in brief: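 HepG2 human liver cells, transiently transfected with multiple GAL4-UAS reporter units, were dosed and read at 24 h by XTT as cell number. Loss of signal was fitted relative to DMSO negative control baseline.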

[16] = target: Cellular tumor antigen p53 (Homo sapiens) (UniProt P04637); assay: TOX21_p53_BLA_p2_ratio: Tox21 HCT-116 p53 Agonism Beta-lactamase Assay, Ratio, Phase 2 (AID 2283592; active means hit-call score of the fitted dose curve at least 0.9, where 1 is the maximum)
Method in brief: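 HCT116 cells carrying a p53-responsive beta-lactamase reporter were plated, incubated 5 h at 37C, then dosed with compounds in DMSO (217-fold dilution) for 16 h. CCF4-AM substrate was added for 2 h at room temperature; the 460/530 nm emission ratio gave gain-of-signal activity relative to DMSO.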

[17] = read-out: Tumor necrosis factor receptor 1 (TNFRSF1A), TNFRSF1A (gene 7132); assay: LTEA_HepaRG_TNFRSF1A: Life Technologies and Expression Analysis (LTEA) Assay for Tumor necrosis factor receptor 1 (TNFRSF1A) using HepaRG (AID 2283535); conditions: mRNA level, 48 h; actives raise or lower the signal
Method in brief: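 Differentiated human HepaRG cells were exposed in duplicate for 48 h in serum-free induction medium to eight concentrations (top 100 uM, half-log steps, 0.5% DMSO). TNFRSF1A mRNA was quantified by qRT-PCR, normalized to ACTB, GAPDH and POLR2A, then fitted bidirectionally against DMSO.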

[18] = TOX21_p53_BLA_p2_viability: Viability Assessment in the Tox21 HCT-116 p53 Agonism Beta-lactamase Assay, Phase 2 (AID 2283591; active means hit-call score of the fitted dose curve at least 0.9, where 1 is the maximum;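 further: compound exposure lasted 16 h at 37 °C; actives lower the ATP signal meaning cytotoxicity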)
Method in brief: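 Cytotoxicity readout: CellTiter-Glo ATP luminescence, 30 min at room temperature, after the beta-lactamase read. Cells were HCT116 exposed 16 h at 37C to compounds pin-transferred at 217-fold dilution from DMSO stocks.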

Measured: AC50

Chain of Signal transducer and activator of transcription 3 (Homo sapiens) (P40763 whole entry, looked up): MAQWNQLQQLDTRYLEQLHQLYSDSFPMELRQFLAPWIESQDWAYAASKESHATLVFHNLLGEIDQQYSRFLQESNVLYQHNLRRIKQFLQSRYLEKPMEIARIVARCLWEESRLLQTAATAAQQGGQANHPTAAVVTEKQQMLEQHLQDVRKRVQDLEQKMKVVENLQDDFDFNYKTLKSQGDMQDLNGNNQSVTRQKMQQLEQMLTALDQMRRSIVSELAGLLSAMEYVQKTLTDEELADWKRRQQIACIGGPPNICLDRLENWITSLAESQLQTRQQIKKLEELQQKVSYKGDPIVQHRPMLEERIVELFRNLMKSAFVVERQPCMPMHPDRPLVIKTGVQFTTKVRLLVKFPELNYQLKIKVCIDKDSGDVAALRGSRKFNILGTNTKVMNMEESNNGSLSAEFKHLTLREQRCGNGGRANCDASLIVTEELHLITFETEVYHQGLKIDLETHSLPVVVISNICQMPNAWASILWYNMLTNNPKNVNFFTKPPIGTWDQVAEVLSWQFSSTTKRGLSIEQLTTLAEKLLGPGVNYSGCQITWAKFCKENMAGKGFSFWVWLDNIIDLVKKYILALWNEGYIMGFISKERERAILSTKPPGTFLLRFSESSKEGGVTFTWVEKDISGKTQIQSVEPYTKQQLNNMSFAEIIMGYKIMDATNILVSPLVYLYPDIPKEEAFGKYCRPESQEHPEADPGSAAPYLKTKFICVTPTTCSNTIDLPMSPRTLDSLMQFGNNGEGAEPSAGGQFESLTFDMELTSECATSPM
Chain of Nuclear factor erythroid 2-related factor 2 (Homo sapiens) (Q16236 whole entry, looked up): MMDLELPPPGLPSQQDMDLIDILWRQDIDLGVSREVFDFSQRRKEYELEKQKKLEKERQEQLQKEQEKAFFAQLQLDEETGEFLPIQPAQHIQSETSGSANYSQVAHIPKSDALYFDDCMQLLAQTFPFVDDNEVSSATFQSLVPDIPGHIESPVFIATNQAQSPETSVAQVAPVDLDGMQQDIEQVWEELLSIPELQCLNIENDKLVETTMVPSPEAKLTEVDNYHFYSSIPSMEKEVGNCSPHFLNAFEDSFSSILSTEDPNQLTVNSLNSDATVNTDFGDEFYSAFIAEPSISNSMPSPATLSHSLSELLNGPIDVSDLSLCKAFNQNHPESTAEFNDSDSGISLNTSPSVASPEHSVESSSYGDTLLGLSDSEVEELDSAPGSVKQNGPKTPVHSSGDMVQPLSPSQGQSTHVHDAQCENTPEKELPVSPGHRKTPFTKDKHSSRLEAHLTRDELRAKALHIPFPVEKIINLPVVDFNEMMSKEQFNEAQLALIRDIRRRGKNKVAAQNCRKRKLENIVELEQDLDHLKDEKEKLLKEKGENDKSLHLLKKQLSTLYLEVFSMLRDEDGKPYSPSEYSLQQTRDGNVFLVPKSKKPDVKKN
Chain of Cellular tumor antigen p53 (Homo sapiens) (P04637 whole entry, looked up): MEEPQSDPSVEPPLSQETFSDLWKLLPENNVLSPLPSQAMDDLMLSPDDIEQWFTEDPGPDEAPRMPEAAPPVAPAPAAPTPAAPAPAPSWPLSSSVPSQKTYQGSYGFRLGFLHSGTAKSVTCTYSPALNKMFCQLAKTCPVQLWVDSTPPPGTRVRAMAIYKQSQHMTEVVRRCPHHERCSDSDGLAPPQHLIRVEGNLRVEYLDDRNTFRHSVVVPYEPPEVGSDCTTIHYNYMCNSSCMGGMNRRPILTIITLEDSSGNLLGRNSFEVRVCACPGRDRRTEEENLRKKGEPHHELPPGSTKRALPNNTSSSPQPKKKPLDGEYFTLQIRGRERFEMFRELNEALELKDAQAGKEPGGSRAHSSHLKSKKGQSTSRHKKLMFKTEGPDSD

COc1ccc(O)c(C(C)(C)C)c1
not listed: [17] | [18]
inactive: all other assays above

CO/C=C(/C(=O)OC)c1ccccc1COc1cccc(C(F)(F)F)n1
inactive: [1] | [2] | [8] | [13] | [15] | [18]
active: [3] 21.6 µM | [4] 3.4 µM | [5] 8.29 µM | [6] 21.5 µM | [7] 10.6 µM | TIMP1, TIMP1 (gene 7076) 26.8 µM | [17] 4.97 µM | [9] 7.31 µM | [10] 10.1 µM | [11] 20.5 µM | [12] 22.2 µM | [14] 21.2 µM | [16] 2.77 µM

ClC1=C(Cl)[C@]2(Cl)[C@@H]3[C@@H]4C[C@@H]([C@H]5O[C@@H]45)[C@@H]3[C@@]1(Cl)C2(Cl)Cl
active: [1] 0.00905 µM | [3] 0.0292 µM | [4] 0.0319 µM | [9] 50 µM | [11] 1.65 µM | [13] 0.0249 µM
inactive: all other assays above

Cc1ccccc1O
inactive: all assays above
